CHRM1 PAM – potentiates human M1 receptor response to acetylcholine | P11229 | CHO-K1 hM1, Fluo-8 calcium fluorescence, ACh EC20; 0% = ACh EC20, 100% = maximal ACh | activation, % at 3 µM | 0.088% of 360,000 active; in the data active = activation above about 19%, passing the limit was not always enough
Target sequence (P11229 whole entry, looked up): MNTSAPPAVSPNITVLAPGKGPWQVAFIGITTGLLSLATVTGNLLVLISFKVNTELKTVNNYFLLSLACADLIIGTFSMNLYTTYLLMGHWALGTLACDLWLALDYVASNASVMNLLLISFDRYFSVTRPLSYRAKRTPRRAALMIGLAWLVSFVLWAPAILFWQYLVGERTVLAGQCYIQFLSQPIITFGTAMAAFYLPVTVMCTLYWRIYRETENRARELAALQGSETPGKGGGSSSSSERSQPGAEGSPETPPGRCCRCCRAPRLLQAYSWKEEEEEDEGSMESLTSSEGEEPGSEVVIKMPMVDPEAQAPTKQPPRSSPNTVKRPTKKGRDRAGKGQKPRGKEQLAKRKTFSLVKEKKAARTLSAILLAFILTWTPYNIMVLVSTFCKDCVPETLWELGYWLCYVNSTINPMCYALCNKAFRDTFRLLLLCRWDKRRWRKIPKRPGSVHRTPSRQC
CHO-K1 Ca antag – nonselective inhibitor or artifact in parental CHO-K1 cells. ATP-induced calcium, Fluo-8 fluorescence. inhibition, % at 3 µM. 0.6% of 360,000 active. AID 602250;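 active = inhibition above a per-plate cutoff, the plate's mean sample inhibition plus 3 SD, cut at about 24% in these data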
M1 antag – blocks human M1 muscarinic receptor | inhibition, % at 3 µM | 1.3% of 360,000 active | CHO-K1 hM1, Fluo-8 calcium fluorescence, ACh EC80 antagonist | AID 588852;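 active = percent inhibition above its own plate's cutoff, namely the mean of that plate's compound wells plus 3 SD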;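 also: peak over basal fluorescence ratio during 140 s after agonist addition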
M1 PAM parental – M1 PAM counterscreen hit in parental CHO-K1 cells. ATP EC20, Fluo-8 calcium fluorescence; 0% at ATP EC20, 100% at ATP max. activation, % at 3 µM. 0.02% of 360,000 active. AID 602247;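 active = activation above the run cutoff, the mean activation of all test compounds plus 3 SD, cut at about 40% in these data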;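 also: peak over basal fluorescence ratio in a 140 s read after ATP addition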
CHO-K1 Ca ag – counter-screen for M1 agonists: effect in parental CHO-K1 cells; Fluo-8 calcium fluorescence; scaled to maximal ATP response, vehicle zero; activation, % at 3 µM; 0.48% of 360,000 active; AID 602248; in the data active = activation above about 15%;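 also: untransfected CHO-K1 host cells lacking M1 receptor as counterscreen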
M1 ag – human M1 muscarinic receptor agonism | P11229 | CHO-K1 hM1, Fluo-8 calcium fluorescence, agonist mode; 0% DMSO, 100% acetylcholine EC100 | activation, % at 3 µM | 0.33% of 360,000 active;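 active = activation above the run's mean compound activation plus 3 SD, cut at about 16% in these data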;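 also: peak over basal fluorescence ratio within a 140 s kinetic read after compound addition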
A number is an active result; . = inactive; ! = not active in a repeat. Most compounds without a hit are left out; they make up all but 2.3% or so of the library.

SMILES | CHRM1 PAM | CHO-K1 Ca antag | M1 antag | M1 PAM parental | CHO-K1 Ca ag | M1 ag
Cc1[nH]nc2c1C(c1ccsc1)C1=C(CC(C)(C)CC1=O)N2 (centres undefined) | . | . | . | . | . | .
CN(C)Cc1ccccc1CCc1ccccc1 | . | . | 59.6 | . | . | .
Cc1ccc(NS(=O)(=O)c2ccc(C(=O)N3CCC3)cc2)cc1 | . | . | . | . | . | .
O=C(O)c1cccc(-c2ccc(/C=N/Nc3ccc([N+](=O)[O-])cc3)o2)c1 | . | . | . | . | 18 | 17
CC(c1ccccc1C(O)(c1ccccc1)c1ccccc1)N(C)C (centres undefined) | . | . | . | . | 23 | .
COc1cc(-c2coc3c(C(=O)NCc4ccc(OC)c(OC)c4)cccc23)ccc1O | . | . | 30 | . | 15 | .
Cc1ccc(NC(=S)N2C3CCCC2CC(NC(=O)C2CC2)C3)cc1C (centres undefined) | . | . | . | . | . | .
O=C(Cn1cnc2c(NCc3ccccc3)ncnc21)NCc1ccccc1 | . | . | . | . | . | .
COc1cccc2cc(CC(=O)c3ccccc3)c(=O)oc12 | . | . | . | . | . | .
CCCN(C)C[C@H]1OCc2cnnn2CCCC(=O)N([C@H](C)CO)C[C@@H]1C | . | . | . | . | . | .
COc1ccc(CNc2ncnc3sccc23)cc1OC | . | . | . | . | 16 | .
CN(c1ccccc1)S(=O)(=O)c1ccc(NC(=O)c2ccccc2)cc1 | . | . | . | . | . | .
CN(CC(=O)NCc1ccc(F)cc1)CC(=O)Nc1ccc(Cl)c(C(F)(F)F)c1 | . | . | . | . | . | 16
COc1ccc(C(O)c2ncc(-c3ccccc3Cl)[nH]2)cc1F (centres undefined) | . | . | . | . | . | .
CC(C)(C)NC(=S)NNC(=O)[C@H]1C[C@@H]1c1ccccc1 | . | . | . | . | . | .
Cc1ccc(Cl)c(OC(=O)Cn2cnc3c2c(=O)n(C)c(=O)n3C)c1 | . | . | . | . | . | .
COCCNC(=O)c1ccc(N2CC3CC(C2)c2cccc(=O)n2C3)c(NC(=O)c2c(F)cccc2F)c1 (centres undefined) | . | . | . | . | . | .
COc1cccc(C(=O)C2CCCN(Cc3cccc(-n4nc(C)cc4C)c3)C2)c1 (centres undefined) | . | . | 60 | . | . | .
CC1CN(C(=O)Cn2c(=O)oc3ccccc32)CC(C)O1 (centres undefined) | . | . | . | . | . | .
COc1ccc2c(n1)Sc1nc3ccccc3nc1N2 | . | 28.1 | . | . | 24.6 | 48.0
Cc1ccc(Nc2nc(N)nc(N)c2N=O)cc1C | . | . | . | . | . | .
O=c1[nH]c(/C=C\c2cccc(Cl)c2)nc(O)c1[N+](=O)[O-] | . | . | . | . | . | .
CC(C(=O)NCC1(c2ccccc2)CCCC1)N1CCOCC1 (centres undefined) | . | . | . | . | . | .
COc1ccccc1NC(=O)C(=O)N1CCCC1 | . | . | . | . | 15.9 | .
Cc1cc(S(N)(=O)=O)c(N)c(S(N)(=O)=O)c1 | . | . | . | . | . | .
SMILES | CHRM1 PAM | CHO-K1 Ca antag | M1 antag | M1 PAM parental | CHO-K1 Ca ag | M1 ag
O=S(=O)(c1ccccc1C(F)(F)F)N1CCN(c2ncnc3sccc23)CC1 | . | . | 29 | . | 17 | .
COC(=O)C1=C(C)Nc2nc3ccccc3n2C1c1cc(OC)c(OC)c(OC)c1 (centres undefined) | . | . | . | . | 17 | .
CCOC(=O)CN1C(=O)N[C@@H](CCc2ccccc2)[C@@H](C(=O)OC)[C@H]1C | . | . | . | . | . | .
O=[N+]([O-])c1ccc(-c2ccc(/C=N/Nc3nc(NCc4ccccc4)nc(N4CCOCC4)n3)o2)cc1 | . | 24 | 26 | . | 18 | .
O=S1(=O)c2ccc(Br)cc2N2CCC[C@@H]2CN1Cc1ccc(Cl)cc1 | . | . | 24 | . | . | .
CN(C)CCCn1c(SCC(=O)N2c3ccccc3Sc3ccccc32)nc2ccccc2c1=O | . | . | 39 | . | . | .
CCCN1C2CCCC1CC(NC(=O)c1ccccc1OCC)C2 (centres undefined) | . | . | . | . | . | .
O=S(=O)(c1ccccc1)C1CON(Cc2ccccc2)C1c1ccccc1 (centres undefined) | . | 36 | . | . | . | .
Brc1cc2c(cc1Br)OCCOCCOCCOCCO2 | . | . | . | . | . | .
CCN1CCN(Cc2ccc(NC(=O)c3ccc(C)c(NC(=O)c4c[nH]c5cc(C(F)(F)F)ccc5c4=O)c3)cc2C(F)(F)F)CC1 | . | 25.5! | . | . | . | .
COCCN(C(=O)CSc1nc2ccccc2c(=O)n1CC(C)C)c1c(N)n(Cc2ccccc2)c(=O)[nH]c1=O | . | . | . | . | 19.9 | .
COc1ccc(CCNC(=O)c2ccc(-c3ccc([N+](=O)[O-])cc3)o2)cc1OC | . | . | . | . | . | .
CCCN(C(=O)c1cccc(S(=O)(=O)N2CCCc3ccccc32)c1)C1CCS(=O)(=O)C1 (centres undefined) | . | . | . | . | . | .
Cc1ccc(/C=N/NC(=O)c2nnn(-c3nonc3N)c2C(C)C)o1 | . | 27.7 | . | . | . | .
Cc1ccn(C(=O)c2ccc(NC(=O)C3CC3)cc2)n1 | . | . | . | . | . | .
COc1cccc(C(=O)OCC(=O)Nc2ccccc2N2CCOCC2)c1 | . | . | . | . | . | .
Nc1[nH]n2c(=O)cc(-c3ccccc3)nc2c1N=Nc1ccc(S(N)(=O)=O)cc1 | . | 24.7 | . | . | . | .
COc1ccc(N(CCC#N)S(=O)(=O)c2cccc3nsnc23)cc1 | . | . | 25 | . | . | .
COc1ccccc1NC(=O)CSc1nc2ccccc2cc1Cc1ccccc1 | . | . | . | 42 | . | .
COc1ccc(S(=O)(=O)N2CCCCCC2)cc1C(=O)N(C)Cc1ccc(F)cc1 | 25 | . | . | . | . | .
CCCCCCN1C[C@H](O)[C@@H](n2cc(C3CC3)nn2)C[C@@H]1c1ccc(OC)cc1 | . | . | . | . | . | .
CN(CCOc1ccc(Cl)cc1)C(=O)c1cccc(S(=O)(=O)N2CCN(Cc3ccccc3)CC2)c1 | . | . | 40 | . | . | .
CCOc1ccc(Br)cc1S(=O)(=O)Nc1cccc(S(=O)(=O)N(C)C)c1 | . | . | . | . | . | .
Nc1nnc2cc(Cl)ccc2n1 | 28.0 | . | . | . | . | .
CC(=O)Nc1ccc(NC(=O)C(C)OC(=O)CC2CCCC2)cc1 (centres undefined) | . | . | . | . | . | .
CC(=O)Nc1ccc(CN2CCCC(C(=O)c3cccc(C(F)(F)F)c3)C2)cc1 (centres undefined) | . | . | 64 | . | . | .
CC1CCCCN1CC(=O)Nc1ccccc1Sc1ccccc1 (centres undefined) | . | . | 27 | . | . | .
